According to ChEMBL document CHEMBL2218924, “A broad activity screen in support of a chemogenomic map for kinase signalling research and drug discovery” (Biochem J, 2013):

Tests used:
[1] = target: T1, Mitogen-activated protein kinase 12 (Homo sapiens) (UniProt P53778); settings: at 1 µM
T1 sequence (whole entry): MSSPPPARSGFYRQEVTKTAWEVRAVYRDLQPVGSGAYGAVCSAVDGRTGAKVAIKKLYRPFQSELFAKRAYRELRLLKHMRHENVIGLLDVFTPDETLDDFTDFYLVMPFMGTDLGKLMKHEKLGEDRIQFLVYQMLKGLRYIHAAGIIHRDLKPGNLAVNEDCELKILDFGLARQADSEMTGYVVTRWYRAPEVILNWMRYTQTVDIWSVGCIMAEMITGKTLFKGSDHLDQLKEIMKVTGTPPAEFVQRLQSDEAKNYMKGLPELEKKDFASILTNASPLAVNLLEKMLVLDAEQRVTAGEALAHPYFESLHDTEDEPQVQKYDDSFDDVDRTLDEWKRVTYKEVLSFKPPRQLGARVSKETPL

[2] = target: T1, Mitogen-activated protein kinase 12 (Homo sapiens); settings: at 10 µM
[3] = target: Mitogen-activated protein kinase 14 (Homo sapiens) (UniProt Q16539); settings: at 1 µM
[4] = target: Mitogen-activated protein kinase 14 (Homo sapiens) (UniProt Q16539); settings: at 10 µM
[5] = target: T2, Serine/threonine-protein kinase Sgk3 (Homo sapiens) (UniProt Q96BR1); settings: at 1 µM
T2 sequence (whole entry): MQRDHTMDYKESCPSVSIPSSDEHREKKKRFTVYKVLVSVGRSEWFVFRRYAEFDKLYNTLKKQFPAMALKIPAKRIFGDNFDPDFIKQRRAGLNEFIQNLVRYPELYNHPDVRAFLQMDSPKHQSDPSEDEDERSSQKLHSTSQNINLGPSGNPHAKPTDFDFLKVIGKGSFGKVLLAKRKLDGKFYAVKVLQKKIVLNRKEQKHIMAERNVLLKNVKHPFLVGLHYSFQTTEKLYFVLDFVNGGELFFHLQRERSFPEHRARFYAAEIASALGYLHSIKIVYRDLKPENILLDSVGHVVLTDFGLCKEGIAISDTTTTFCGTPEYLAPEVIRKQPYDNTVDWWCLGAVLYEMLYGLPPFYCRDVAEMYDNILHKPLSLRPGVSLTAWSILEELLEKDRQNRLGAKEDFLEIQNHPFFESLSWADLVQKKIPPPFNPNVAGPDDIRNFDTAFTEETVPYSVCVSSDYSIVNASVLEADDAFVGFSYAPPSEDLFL

[6] = target: T2, Serine/threonine-protein kinase Sgk3 (Homo sapiens); settings: at 10 µM
[7] = target: SRSF protein kinase 2 (Homo sapiens) (UniProt P78362); settings: at 1 µM
[8] = target: SRSF protein kinase 2 (Homo sapiens) (UniProt P78362); settings: at 10 µM
[9] = target: Mitogen-activated protein kinase 11 (Homo sapiens) (UniProt Q15759); settings: at 1 µM
[10] = target: Mitogen-activated protein kinase 11 (Homo sapiens) (UniProt Q15759); settings: at 10 µM
[11] = target: T3, Mitogen-activated protein kinase 13 (Homo sapiens) (UniProt O15264); settings: at 10 µM
T3 sequence (whole entry): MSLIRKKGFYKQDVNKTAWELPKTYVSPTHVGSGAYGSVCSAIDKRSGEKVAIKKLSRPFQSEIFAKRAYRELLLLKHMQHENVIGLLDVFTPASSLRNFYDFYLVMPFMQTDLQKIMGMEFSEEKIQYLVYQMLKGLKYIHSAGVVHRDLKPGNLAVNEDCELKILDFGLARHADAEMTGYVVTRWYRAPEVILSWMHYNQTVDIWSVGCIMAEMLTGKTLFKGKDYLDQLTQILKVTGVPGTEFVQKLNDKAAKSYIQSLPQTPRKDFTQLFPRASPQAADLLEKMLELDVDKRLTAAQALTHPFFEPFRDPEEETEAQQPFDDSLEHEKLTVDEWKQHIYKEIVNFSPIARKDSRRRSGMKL

[12] = target: T4, Serine/threonine-protein kinase Sgk1 (Homo sapiens) (UniProt O00141); settings: at 1 µM
T4 sequence (whole entry): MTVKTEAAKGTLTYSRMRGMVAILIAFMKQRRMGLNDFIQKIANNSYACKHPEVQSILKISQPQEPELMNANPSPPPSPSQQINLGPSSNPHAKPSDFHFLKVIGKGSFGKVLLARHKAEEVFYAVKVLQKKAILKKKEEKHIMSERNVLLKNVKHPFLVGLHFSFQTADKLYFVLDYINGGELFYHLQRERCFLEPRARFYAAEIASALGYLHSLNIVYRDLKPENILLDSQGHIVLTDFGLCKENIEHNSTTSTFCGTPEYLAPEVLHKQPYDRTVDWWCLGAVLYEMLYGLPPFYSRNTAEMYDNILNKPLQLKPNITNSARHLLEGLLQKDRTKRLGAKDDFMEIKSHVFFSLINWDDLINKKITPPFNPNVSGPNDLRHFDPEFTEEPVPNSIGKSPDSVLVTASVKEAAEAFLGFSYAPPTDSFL

[13] = target: T4, Serine/threonine-protein kinase Sgk1 (Homo sapiens); settings: at 10 µM
[14] = target: T5, Serine/threonine-protein kinase Sgk2 (Homo sapiens) (UniProt Q9HBY8); settings: at 1 µM
T5 sequence (whole entry): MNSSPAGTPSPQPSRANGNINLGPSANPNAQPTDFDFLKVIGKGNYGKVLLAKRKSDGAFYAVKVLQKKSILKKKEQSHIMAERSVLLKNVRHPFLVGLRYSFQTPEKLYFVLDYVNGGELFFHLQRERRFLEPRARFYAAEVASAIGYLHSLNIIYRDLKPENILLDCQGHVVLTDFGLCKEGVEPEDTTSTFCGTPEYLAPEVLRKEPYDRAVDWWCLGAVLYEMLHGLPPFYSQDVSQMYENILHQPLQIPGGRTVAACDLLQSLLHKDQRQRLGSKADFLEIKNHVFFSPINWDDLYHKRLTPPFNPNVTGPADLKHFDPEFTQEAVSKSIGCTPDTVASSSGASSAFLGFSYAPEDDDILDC

[15] = target: T5, Serine/threonine-protein kinase Sgk2 (Homo sapiens); settings: at 10 µM
[16] = target: Serine/threonine-protein kinase SIK1 (Homo sapiens) (UniProt P57059); settings: at 1 µM
[17] = target: Serine/threonine-protein kinase SIK1 (Homo sapiens) (UniProt P57059); settings: at 10 µM
[18] = target: SRSF protein kinase 1 (Homo sapiens) (UniProt Q96SB4); settings: at 1 µM
[19] = target: SRSF protein kinase 1 (Homo sapiens) (UniProt Q96SB4); settings: at 10 µM
[20] = target: T3, Mitogen-activated protein kinase 13 (Homo sapiens); settings: at 1 µM

SRSF protein kinase 2 (Homo sapiens), sequence (P78362 whole entry, looked up): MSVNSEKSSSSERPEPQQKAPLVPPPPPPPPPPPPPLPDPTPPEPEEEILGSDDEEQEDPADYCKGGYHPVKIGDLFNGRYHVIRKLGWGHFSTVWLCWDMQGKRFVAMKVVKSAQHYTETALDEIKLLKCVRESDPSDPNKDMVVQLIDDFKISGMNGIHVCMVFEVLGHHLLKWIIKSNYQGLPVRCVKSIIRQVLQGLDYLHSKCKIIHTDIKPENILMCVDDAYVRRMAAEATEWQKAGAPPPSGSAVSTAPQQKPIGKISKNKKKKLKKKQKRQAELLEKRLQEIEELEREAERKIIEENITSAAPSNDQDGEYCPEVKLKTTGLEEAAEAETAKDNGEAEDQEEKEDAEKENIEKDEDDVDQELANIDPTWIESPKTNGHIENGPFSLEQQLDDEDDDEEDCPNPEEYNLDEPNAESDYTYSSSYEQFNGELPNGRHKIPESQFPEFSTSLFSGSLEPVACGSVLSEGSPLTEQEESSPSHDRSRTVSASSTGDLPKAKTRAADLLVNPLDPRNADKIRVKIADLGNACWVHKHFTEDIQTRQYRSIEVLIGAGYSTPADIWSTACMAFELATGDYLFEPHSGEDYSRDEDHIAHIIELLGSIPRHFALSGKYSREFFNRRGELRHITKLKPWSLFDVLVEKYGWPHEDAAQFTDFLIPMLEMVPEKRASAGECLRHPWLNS
Serine/threonine-protein kinase SIK1 (Homo sapiens), sequence (P57059 whole entry): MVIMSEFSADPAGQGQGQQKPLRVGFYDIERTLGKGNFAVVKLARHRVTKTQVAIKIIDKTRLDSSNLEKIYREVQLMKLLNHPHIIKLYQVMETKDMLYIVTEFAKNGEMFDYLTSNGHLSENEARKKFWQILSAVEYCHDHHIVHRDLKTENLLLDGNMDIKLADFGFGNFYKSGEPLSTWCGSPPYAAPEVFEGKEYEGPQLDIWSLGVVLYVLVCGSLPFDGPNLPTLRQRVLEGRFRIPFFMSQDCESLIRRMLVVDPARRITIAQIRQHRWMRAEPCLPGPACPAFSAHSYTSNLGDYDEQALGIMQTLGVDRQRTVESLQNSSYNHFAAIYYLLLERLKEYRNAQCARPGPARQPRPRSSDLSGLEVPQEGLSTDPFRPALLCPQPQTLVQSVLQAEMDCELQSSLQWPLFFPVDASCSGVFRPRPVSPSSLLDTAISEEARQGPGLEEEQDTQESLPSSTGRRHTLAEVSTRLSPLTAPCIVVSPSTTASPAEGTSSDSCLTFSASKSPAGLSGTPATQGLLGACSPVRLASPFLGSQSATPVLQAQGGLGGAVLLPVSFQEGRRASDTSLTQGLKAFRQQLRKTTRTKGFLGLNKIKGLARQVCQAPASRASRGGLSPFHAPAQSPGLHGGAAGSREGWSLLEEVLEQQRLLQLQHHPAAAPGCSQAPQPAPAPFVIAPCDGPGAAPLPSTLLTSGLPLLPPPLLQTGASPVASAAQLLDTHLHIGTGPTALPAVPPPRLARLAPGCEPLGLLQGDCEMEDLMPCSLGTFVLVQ
Mitogen-activated protein kinase 14 (Homo sapiens), sequence (Q16539 whole entry): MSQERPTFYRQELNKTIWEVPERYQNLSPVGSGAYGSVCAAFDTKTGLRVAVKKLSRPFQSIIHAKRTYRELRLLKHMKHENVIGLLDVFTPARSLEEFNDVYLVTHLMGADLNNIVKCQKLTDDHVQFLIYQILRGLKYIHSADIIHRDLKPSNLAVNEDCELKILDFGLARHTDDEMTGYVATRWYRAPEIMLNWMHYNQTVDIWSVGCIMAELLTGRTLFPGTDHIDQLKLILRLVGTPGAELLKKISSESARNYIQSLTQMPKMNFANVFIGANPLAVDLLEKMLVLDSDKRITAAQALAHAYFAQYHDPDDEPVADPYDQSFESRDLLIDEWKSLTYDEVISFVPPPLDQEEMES
SRSF protein kinase 1 (Homo sapiens), sequence (Q96SB4 whole entry): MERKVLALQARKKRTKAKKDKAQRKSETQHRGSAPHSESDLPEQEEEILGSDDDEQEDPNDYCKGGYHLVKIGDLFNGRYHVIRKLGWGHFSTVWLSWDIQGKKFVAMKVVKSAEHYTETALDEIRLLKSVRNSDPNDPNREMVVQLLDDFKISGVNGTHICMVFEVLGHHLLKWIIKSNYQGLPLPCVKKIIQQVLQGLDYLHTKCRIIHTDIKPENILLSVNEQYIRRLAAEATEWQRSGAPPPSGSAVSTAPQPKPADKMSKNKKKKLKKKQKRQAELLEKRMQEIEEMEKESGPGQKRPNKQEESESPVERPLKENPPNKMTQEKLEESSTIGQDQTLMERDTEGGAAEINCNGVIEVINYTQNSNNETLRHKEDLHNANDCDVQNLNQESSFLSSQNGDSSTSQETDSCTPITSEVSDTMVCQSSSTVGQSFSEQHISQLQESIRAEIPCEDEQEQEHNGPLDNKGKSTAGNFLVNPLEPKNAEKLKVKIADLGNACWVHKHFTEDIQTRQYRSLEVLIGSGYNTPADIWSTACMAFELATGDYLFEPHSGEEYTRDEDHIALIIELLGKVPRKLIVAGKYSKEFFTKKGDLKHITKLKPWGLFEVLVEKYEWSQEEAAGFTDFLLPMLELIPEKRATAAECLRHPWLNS
Mitogen-activated protein kinase 11 (Homo sapiens), sequence (Q15759 whole entry): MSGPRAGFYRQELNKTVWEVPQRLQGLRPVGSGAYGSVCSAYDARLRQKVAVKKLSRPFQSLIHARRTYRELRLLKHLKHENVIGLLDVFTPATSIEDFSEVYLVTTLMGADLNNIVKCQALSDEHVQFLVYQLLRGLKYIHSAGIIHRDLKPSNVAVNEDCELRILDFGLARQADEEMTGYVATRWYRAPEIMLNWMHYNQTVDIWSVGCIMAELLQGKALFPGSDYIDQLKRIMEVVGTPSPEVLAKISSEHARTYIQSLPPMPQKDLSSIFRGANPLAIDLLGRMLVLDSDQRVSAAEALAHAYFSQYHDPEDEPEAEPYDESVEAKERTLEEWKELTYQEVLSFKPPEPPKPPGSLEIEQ

`O=C(CCCc1ccc(-c2ccccc2F)cc1)Nc1ccc(O)cc1` showed a residual activity [1] of 101% and a residual activity [2] of 100%.
With `COc1cc2c(cc1OC)-c1n[nH]c(Nc3cccc(F)c3)c1C2` the residual activity [1] was 100%.
In the case of `N#Cc1c(NC(=O)c2cccc3ccccc23)sc2c1CCCC2`, the residual activity [1] is reported as 96%.
Compound `c1ccc(-c2n[nH]cc2-c2ccnc3ccccc23)nc1` has a residual activity [1] of 101%.
Compound `N/C(=N\[N+](=O)[O-])N/N=C\c1ccc(-c2cccc([N+](=O)[O-])c2)o1` has a residual activity [3] of 81%, a residual activity [4] of 91% and a residual activity [5] of 127%. It also gave a residual activity [6] of 81%, a residual activity [7] of 99% and a residual activity [8] of 88%.
Compound `O=c1[nH]c2ccccc2n1C1CCN(Cc2ccc(-c3nc4cc5[nH]cnc5cc4nc3-c3ccccc3)cc2)CC1` has a residual activity [3] of 75%, a residual activity [4] of 113% and a residual activity [9] of 100%. For the same compound, the residual activity [10] was 103%, the residual activity [1] was 108% and the residual activity [2] was 82%. For the same compound, the residual activity [11] was 91%, the residual activity [12] was 106% and the residual activity [13] was 68%. The residual activity [14] was 100%, the residual activity [15] was 74% and the residual activity [5] was 94%. It also gave a residual activity [6] of 81%, a residual activity [16] of 115% and a residual activity [17] of 44%. For the same compound, the residual activity [18] was 80%, the residual activity [19] was 97% and the residual activity [7] was 99%. It also gave a residual activity [8] of 80%.
`COc1cc2nccc(Oc3ccc(NC(=O)Nc4cc(C)on4)c(Cl)c3)c2cc1OC` was tested, and the residual activity [3] was 23%, the residual activity [4] was 5% and the residual activity [10] was 5%.
For `O=c1cc(N2CCNCC2)oc2c(-c3ccccc3)cccc12`, the residual activity [1] was 92% and the residual activity [2] was 105%.
`CCOc1cc2ncnc(Nc3cccc(Br)c3)c2cc1OCC` gave a residual activity [1] of 103%, a residual activity [2] of 98% and a residual activity [5] of 108%.
For `Oc1c2ccccc2c2c3c(cccc13)N=N2`, the residual activity [1] was 82%, the residual activity [2] was 61% and the residual activity [5] was 85%.
With `CNc1cc2c(Nc3cccc(Br)c3)ncnc2cn1` the residual activity [1] was 105%, the residual activity [2] was 95% and the residual activity [5] was 103%.
With `Ic1cccc(CSc2nnc(-c3ccncc3)o2)c1` the residual activity [1] was 88%, the residual activity [2] was 93% and the residual activity [5] was 91%.
`Oc1ccc(Nc2nc(-c3ccc(Cl)cc3)cs2)cc1` showed a residual activity [1] of 112%, a residual activity [2] of 100% and a residual activity [5] of 112%.
`Oc1n[nH]c2nnc(-c3c(-c4ccccc4)nn4ccccc34)cc12` was tested, and the residual activity [1] was 96%, the residual activity [2] was 90% and the residual activity [5] was 92%.
Compound `O=C1Nc2ccc(Br)cc2/C1=C\c1cc2c([nH]1)CCCC2` has a residual activity [1] of 115% and a residual activity [2] of 102%.
`COc1ccc(Cl)cc1NC(=O)Nc1cc(C)nc2ccccc12` was tested, and the residual activity [1] was 95% and the residual activity [2] was 85%.
With `O=c1cc(N2CCOCC2)oc2c1ccc1ccccc12` the residual activity [1] was 104%, the residual activity [2] was 90% and the residual activity [5] was 97%.
Compound `O=[N+]([O-])c1ccc(-c2nc(-c3ccc(F)cc3)c(-c3ccncc3)[nH]2)cc1` has a residual activity [1] of 101%, a residual activity [2] of 93% and a residual activity [5] of 111%.
With `O=C(O)/C=C/c1cc(Br)c(Br)c(Br)c1Br` the residual activity [1] was 110% and the residual activity [2] was 90%.
`COc1cc2ncnc(Nc3cccc(Cl)c3)c2cc1OC` showed a residual activity [1] of 116% and a residual activity [2] of 103%.
`C[S+]([O-])c1ccc(-c2nc(-c3ccc(F)cc3)c(-c3ccncc3)[nH]2)cc1` (stereo not given) gave a residual activity [1] of 114%, a residual activity [2] of 86% and a residual activity [20] of 111%. For the same compound, the residual activity [12] was 96%, the residual activity [13] was 124% and the residual activity [14] was 114%. It also gave a residual activity [15] of 81%, a residual activity [5] of 120% and a residual activity [6] of 101%. For the same compound, the residual activity [16] was 132%, the residual activity [17] was 93% and the residual activity [18] was 112%. The residual activity [19] was 109% and the residual activity [7] was 112%.
`COc1cccc(-c2cc(=O)c3ccccc3o2)c1N` showed a residual activity [1] of 102%, a residual activity [2] of 96% and a residual activity [5] of 104%.
In the case of `Nc1n[nH]c2nnc(-c3c(-c4ccccc4)nn4ccccc34)cc12`, the residual activity [1] is reported as 91%, the residual activity [2] is reported as 69% and the residual activity [5] is reported as 106%.
`COc1ccc(C(=O)Nc2sc3c(c2C(N)=O)CCCC3)cc1OC` was tested, and the residual activity [1] was 95%, the residual activity [2] was 83% and the residual activity [5] was 74%.
`COc1ccc(CNc2nc(N(CCO)CCO)nc3c2ncn3C(C)C)cc1` showed a residual activity [1] of 109%, a residual activity [2] of 99% and a residual activity [5] of 114%.
`O=C1NC(=O)c2cc(Nc3ccc(F)cc3)c(Nc3ccc(F)cc3)cc21` showed a residual activity [1] of 99%, a residual activity [2] of 82% and a residual activity [5] of 96%.
`O=C1C(Cl)=C(N2C(=O)CCC2=O)C(=O)c2ccccc21` showed a residual activity [1] of 96% and a residual activity [2] of 99%.
`Cn1cc(/C=C2\C(=O)Nc3ccc(S(N)(=O)=O)cc32)c2ccccc21` showed a residual activity [1] of 99%, a residual activity [2] of 104% and a residual activity [5] of 112%.
Compound `CC(=O)c1ccc(N2CCOCC2)cc1O` has a residual activity [1] of 110% and a residual activity [2] of 102%.
`O=C1NC(=O)c2c1c1c3ccccc3[nH]c1n1cncc21` showed a residual activity [1] of 95%, a residual activity [2] of 87% and a residual activity [5] of 87%.
`C[C@@H](N)[C@H]1CC[C@H](C(=O)Nc2ccncc2)CC1` showed a residual activity [1] of 111%, a residual activity [2] of 111% and a residual activity [5] of 101%.
With `O=C1c2ccccc2-[n+]2ccc3c([nH]c4ccccc43)c21` the residual activity [1] was 89%, the residual activity [2] was 100% and the residual activity [5] was 99%.
For `O=c1cc(-c2cccc3c2Sc2ccccc2S3)oc(N2CCOCC2)c1`, the residual activity [1] was 104%, the residual activity [2] was 101% and the residual activity [5] was 101%.
